CHOP inhibitor = CHOP inhibition in unfolded protein response; CHO-K1 CHOP-promoter luciferase, tunicamycin-induced, 15-18 h; inhibition, % at 10 µM; actives 3.8% (n = 220,000); AID 2732;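 active = compounds that reduced the stress-induced luciferase reporter signal by more than about 70% of percent inhibition, limit read from the data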;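 note: 0% = tunicamycin plus vehicle and 100% = wells without tunicamycin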
Lmaj promast = Leishmania major promastigote growth inhibition; Leishmania major promastigotes, resazurin fluorescence viability; AID 1063; actives 9% (n = 200,000); inhibition, % at 10 µM; in the data active = inhibition above about 50%;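 note: promastigotes grown with compound for 44 hours at 28 °C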
WT yeast gro inh = growth inhibition of WT yeast, mitochondrial fusion screen; inhibition, % at 10 µM; actives 2.1% (n = 190,000); mitochondrial fusion phenotypic screen, WT strain; AID 1362; in the data active = inhibition above about 58%; tested in S. cerevisiae
RAM inhibit = yeast RAM network inhibition. S. cerevisiae dse1pr::URA3 reporter, 5-FOA growth OD615, 2 d; analog-sensitive cbk1-as2 kinase mutant strain. inhibition, % at 50 µM. actives 1.8% (n = 190,000). AID 868;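 active = inhibition above a set limit, 3 SD over mean compound inhibition, cut at about 8.4% in these data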;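 note: 0% = DMSO-only wells with no growth and 100% = 10 µM 1-NA-PP1 full growth; inhibition rescues growth on 5-FOA so higher OD means more RAM inhibition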
Numbers without * were called inactive; x = not tested or not shown. Sampled rows, rich in hits. Any-hit rate of the full collection: about 13%.

SMILES	CHOP inhibitor	Lmaj promast	WT yeast gro inh	RAM inhibit
C/C(CCc1ccccc1)=N\NC(=O)C(=O)Nc1cccc(Cl)c1	53.7	6.2	-15.1	0.9
O=C(C[n+]1cnn(CC(=O)c2ccc(Cl)cc2Cl)c1)c1ccc([N+](=O)[O-])cc1	10.7	83.5*	-27.3	0.6
O=C(COc1ccc(Cl)cc1)NCc1nnc(SCC(=O)Nc2ccc(F)cc2F)o1	1.9	-7.2	-1.9	1.8
Fc1cc(F)c2nc(N3CCCC3)sc2c1	10.0	0.4	17.1	1.3
O=C(Cc1ccc([N+](=O)[O-])cc1)N1N=C(C2CC2)CC1(O)C(F)(F)F (configuration not stated)	-3.2	-1.6	12.9	0.4
CN1CCN(c2ccc(C(=O)c3ccc(F)cc3)cc2)CC1	-0.7	67.9*	-14.2	-0.1
CNC(=O)CSc1nc(N)c2c3c(sc2n1)CCC3	9.5	1.1	17.5	0.7
Cc1ccc(N(CC(=O)NCCSc2nc3ccccc3s2)S(=O)(=O)c2ccccc2)c(C)c1	9.3	11.8	2.8	9.2*
COc1ccc(/C=N/Nc2nc(N3CCCCC3)nc(N3CCCCC3)n2)cc1[N+](=O)[O-]	22.3	95.6*	37.1	-1.1
Cc1c(C)n(Cc2ccccc2)c2ccc(C(=O)OCCN(C)C)cc12	43.6	100.2*	37.5	0.1
CCOc1cc(CNCCc2ccc(S(N)(=O)=O)cc2)ccc1OCc1ccccc1	12.0	100.5*	-10.9	0.1
O=C1/C(=C\c2cccs2)SC(=S)N1C1CCS(=O)(=O)C1 (configuration not stated)	11.1	76.9*	22.9	1.2
Nc1nc(SCC(=O)Nc2cccc(Oc3ccccc3)c2)n[nH]1	-1.6	56.4*	1.8	1.6
Cc1sc2ncnc(NCCN3CCOCC3)c2c1C	20.1	6.6	-7.6	1.7
COc1ccc(C)cc1NC(=O)CCCN1C(=S)NC(C)(C)CC1C (configuration not stated)	2.9	-2.8	-21.7	0.4
Cc1cc(NC(=O)CSc2nncc(=O)n2N)no1	21.7	-7.2	-1.3	1.4
Cc1ccc(S(=O)(=O)Nc2cccc3ncccc23)s1	x	100.2*	71.0*	0.0
Cc1cc(OCCOCCN2CCCC2)ccc1C(C)C	-0.2	99.9*	13.1	0.7
O=C(N/N=C/c1cn(-c2cccs2)nc1-c1ccccc1)c1ccccc1O	22.1	99.4*	60.1*	1.2
COc1ccc(Cl)cc1C(=O)CSc1nnnn1C1CCCCC1	55.3	8.7	72.3*	7.9
O=C(CSc1nnc(-c2n[nH]c3ccccc23)n1-c1ccccc1)Nc1ccccc1Cl	36.3	60.4*	-11.4	6.1
COc1cccc(-n2nc(C(N)=O)c(O)cc2=O)c1	28.4	-4.5	1.4	-1.0
NS(=O)(=O)c1ccc(NCc2ccccc2OCc2ccccc2F)cc1	30.5	13.5	0.0	4.0
CSc1ccccc1NC(=O)CN(C)CC(=O)Nc1c(F)cccc1F	0.9	-5.9	-7.2	1.1
Cc1cc(Nc2cnc3ccccc3n2)n(-c2ccccc2)n1	24.2	67.1*	5.0	0.8
SMILES	CHOP inhibitor	Lmaj promast	WT yeast gro inh	RAM inhibit
CCOC(=O)c1ccccc1NC(=O)c1cccnc1	31.2	-0.1	8.5	-0.4
Cc1ccc(-c2nnn(CC(=O)N(c3ccc(F)cc3)C(C(=O)NC3CCCC3)c3ccco3)n2)o1 (configuration not stated)	-5.9	-6.7	-0.8	2.7
CN(CC(=O)Nc1ccc(OC(F)(F)F)cc1)C1CCCCC1	45.2	-1.8	-7.7	1.2
CC(C)CC(NC(=O)C(CC(C)C)NC(=O)C(Cc1ccc(OCc2ccccc2)cc1)NC(=O)OC(C)(C)C)C(N)=O (configuration not stated)	93.7*	2.4	-4.6	3.8
CC(C)c1c(O)cc(-c2ccncc2)n(-c2ccc(Cl)cc2)c1=O	-2.2	54.4*	17.0	1.9
Cc1onc(-c2ccccc2)c1CNC(=O)Nc1ccccc1	0.8	x	x	x
Cc1ccc(-n2cc(-c3ccccc3)c3c(N4CCN(C)CC4)ncnc32)cc1	-0.4	26.8	62.0*	0.4
CCOc1ccc(-c2[nH]ncc2Oc2ccccc2OCC)c(O)c1	80.0*	41.9	64.8*	3.7
CC1(C)C(c2ccccc2)=NC(c2ccc(Br)cc2)N1O (configuration not stated)	15.9	-8.4	-8.7	1.1
Cc1ccc(-c2nc3ncccc3o2)cc1NC(=O)c1sc2ccccc2c1Cl	57.5	-0.8	-37.5	4.4
O=C1CCCC2=C1C(c1ccncc1)c1c(nc(SCc3ccccc3Cl)[nH]c1=O)N2 (configuration not stated)	18.1	-9.1	6.2	1.7
CCn1c(Cc2ccc(OC)cc2)nnc1SCC(=O)Nc1nc2ccccc2s1	83.1*	-4.3	1.5	4.3
N/C(=N\OS(=O)(=O)c1ccc(Br)cc1)c1ccncc1	7.1	7.1	-8.7	0.0
O=C(Cc1ccc(Cl)cc1)Nc1ccc(Br)cc1	34.1	-7.3	3.4	1.8
COc1ccc(Nc2sc(C(=O)c3ccc(Cl)cc3)c(N)c2C(=O)Nc2ccccc2OC)cc1	29.1	-2.0	7.1	3.6
CSc1ccc(-c2nc(CN3CCCCC3c3cccnc3)c(C)o2)cc1 (configuration not stated)	39.5	50.8*	16.9	0.0
CCN(CC)CCNC(=O)Cn1nc(Cc2ccccc2)c2ccccc2c1=O	-3.8	1.5	59.9*	-0.3
CC(=O)Nc1nnc(CSCc2ccccc2F)s1	9.6	x	x	x
Cc1ccc(CN2CCN(/N=C/c3ccc(Cl)c([N+](=O)[O-])c3)CC2)cc1	6.2	94.8*	63.8*	0.2
O=C(/C=C/c1ccc(Cl)cc1)N1CCN(c2ncccn2)CC1	-5.7	-5.7	10.5	-0.7
Cc1ccc(NC(=O)CC2=NC(=O)C(CC(=O)Nc3ccccc3C)S2)cc1 (configuration not stated)	8.7	-1.3	-8.7	6.9
COc1ccc2c(c1)CC/C(=C\c1ccc(OC)c(Cn3cccn3)c1)C2=O	32.8	97.7*	38.3	7.8
O=C(NCCCc1ccccc1)Nc1cccc(Cl)c1	42.7	6.0	76.9*	0.7
COc1ccc(-c2n[nH]c3c2C(c2ccc(OC)c(OC)c2)N(c2ccccc2)C3=O)cc1 (configuration not stated)	17.2	96.5*	-5.6	9.1*
O=C(NN1C(=O)/C(=C/C=C/c2ccccc2)SC1=S)c1ccncc1	13.9	1.9	-1.2	9.3*
SMILES	CHOP inhibitor	Lmaj promast	WT yeast gro inh	RAM inhibit
CCC1CSC(Nc2ccc(C(=O)/C=C/c3ccc(OC)c(OC)c3)cc2)=N1 (configuration not stated)	13.5	96.3*	64.2*	-0.1
CC(NC(=S)Nc1ccc(F)cc1)C(c1cccs1)N1CCOCC1 (configuration not stated)	13.7	7.7	10.0	0.9
Cc1c(/C=C/C(=O)c2ccc(Cl)s2)cnn1C	-4.0	20.0	13.7	1.5
COc1ccc(C(=O)Nc2ccc(N3CCCCC3)cc2)cc1Br	24.8	51.9*	-1.9	2.8
CCCNC(=O)c1ccc(CN2CCc3ccccc3C2)cc1	52.2	55.6*	1.1	0.7
Cc1ccc(N/C(C(Cl)=C(Cl)Cl)=C(/Cl)[N+](=O)[O-])c(C)c1	15.2	2.9	5.0	9.4*
